Assay results taken from the supplement of paper PMC10646978.
± gives the standard deviation.

Legend:
Conditions in all cases: modulator concentration 10 µM
[1] = system: RAW-Dual (murine macrophage reporter line); assay: NF-kB reporter (SEAP) activity fold change vs agonist alone; higher = enhanced NF-kB activity
Procedure, shortened: (§1)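 RAW-Dual murine macrophage reporter cells were plated at 50 000 per well in 384-well plates, pin-transferred compound to 10 μM final, and pre-incubated for 1 hour at 37 °C before a PRR agonist was added and the cells incubated overnight. NF-κB activity was read from supernatant SEAP with QUANTI-Blue at 620 nm absorbance, and IRF activity from Lucia luciferase with QUANTI-Luc by luminescence. Each signal was expressed as fold change by dividing by the mean agonist-only control on the same plate. Two replicate plates were averaged, with errors obtained by propagation.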

[2] = system: RAW-Dual (murine macrophage reporter line); assay: IRF reporter (Lucia luciferase) activity fold change vs agonist alone; higher = enhanced IRF activity
Procedure, shortened: as §1

[3] = system: RAW-Dual (murine macrophage reporter line); assay: viability score (confluency relative to resting cells, overnight) (fraction); higher = more viable, active = viable (0.7 or more)
Procedure, shortened: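 Overnight exposure to 10 μM final compound was carried out on RAW-Dual macrophages in 384-well plates. IncuCyte software generated two confluency masks over all wells imaged with IncuCyte. The viability score gives confluency in relation to resting cells. A compound met the cutoff if each mask exceeded 70% of resting cells.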

[4] = agonist: CpG ODN 1826 0.5 ug/mL

Structure (SMILES): COC(=O)C1=C(C)NC(C)=C(C(=O)OCCN2CCN(C(c3ccccc3)c3ccccc3)CC2)C1c1cccc([N+](=O)[O-])c1 (centres undefined)
- NF-kB reporter [1, 4]: 0.231 ± 0.038
- NF-kB reporter ([1]; agonist: LPS 0.1 ug/mL): 0.631 ± 0.07
- NF-kB reporter ([1]; agonist: MPLA […]): 0.89 ± 0.051
- IRF reporter ([2]; agonist: 3'3'-cGAMP 10 ug/mL): 0.138 ± 0.0049
- IRF reporter ([2]; agonist: LPS 0.1 ug/mL): 0.949 ± 0.11
- IRF reporter ([2]; agonist: MPLA […]): 1.1 ± 0.11
- viability score [3]: 0.966 (active)

Structure (SMILES): Cc1ccc2[nH]c3nc(C)cc(C)c3c(=O)c2c1
- NF-kB reporter [1, 4]: 0.967 ± 0.16
- NF-kB reporter ([1]; agonist: LPS 0.1 ug/mL): 1.08 ± 0.091
- NF-kB reporter ([1]; agonist: MPLA […]): 0.993 ± 0.12
- IRF reporter ([2]; agonist: 3'3'-cGAMP 10 ug/mL): 1.01 ± 0.052
- IRF reporter ([2]; agonist: LPS 0.1 ug/mL): 1.25 ± 0.25
- IRF reporter ([2]; agonist: MPLA […]): 1.31 ± 0.21
- viability score [3]: 0.704 (active)

Structure (SMILES): Cc1cc(C)n(CC2CCN(Cc3ccc(Br)cc3)CC2)n1
- NF-kB reporter [1, 4]: 0.933 ± 0.049
- NF-kB reporter ([1]; agonist: LPS 0.1 ug/mL): 0.745 ± 0.063
- NF-kB reporter ([1]; agonist: MPLA […]): 0.74 ± 0.049
- IRF reporter ([2]; agonist: 3'3'-cGAMP 10 ug/mL): 0.913 ± 0.05
- IRF reporter ([2]; agonist: LPS 0.1 ug/mL): 1.19 ± 0.21
- IRF reporter ([2]; agonist: MPLA […]): 1.27 ± 0.39
- viability score [3]: 0.626 (inactive)

Structure (SMILES): Nc1ccn([C@@H]2O[C@H](CO)[C@@H](O)C2(F)F)c(=O)n1
- NF-kB reporter [1, 4]: 1.8 ± 0.25
- NF-kB reporter ([1]; agonist: LPS 0.1 ug/mL): 1.07 ± 0.28
- NF-kB reporter ([1]; agonist: MPLA […]): 1.21 ± 0.11
- IRF reporter ([2]; agonist: 3'3'-cGAMP 10 ug/mL): 1.59 ± 0.088
- IRF reporter ([2]; agonist: LPS 0.1 ug/mL): 1.61 ± 0.35
- IRF reporter ([2]; agonist: MPLA […]): 1.33 ± 0.31
- viability score [3]: 0.241 (inactive)

Structure (SMILES): CC(C)c1c(C(=O)Nc2ccccc2)c(-c2ccccc2)c(-c2ccc(F)cc2)n1CC[C@@H](O)C[C@@H](O)CC(=O)O [Prestw-1232]
- NF-kB reporter [1, 4]: 1.63 ± 0.21
- NF-kB reporter ([1]; agonist: LPS 0.1 ug/mL): 1.05 ± 0.11
- NF-kB reporter ([1]; agonist: MPLA […]): 1.16 ± 0.033
- IRF reporter ([2]; agonist: 3'3'-cGAMP 10 ug/mL): 0.893 ± 0.036
- IRF reporter ([2]; agonist: LPS 0.1 ug/mL): 0.928 ± 0.068
- IRF reporter ([2]; agonist: MPLA […]): 1.13 ± 0.12
- viability score [3]: 0.995 (active)

Structure (SMILES): NC(=O)Cn1c(COc2ccccc2Cl)nc2ccccc21
- NF-kB reporter [1, 4]: 1.35 ± 0.32
- NF-kB reporter ([1]; agonist: LPS 0.1 ug/mL): 1.03 ± 0.051
- NF-kB reporter ([1]; agonist: MPLA […]): 0.96 ± 0.07
- IRF reporter ([2]; agonist: 3'3'-cGAMP 10 ug/mL): 1.01 ± 0.034
- IRF reporter ([2]; agonist: LPS 0.1 ug/mL): 1.26 ± 0.16
- IRF reporter ([2]; agonist: MPLA […]): 1.27 ± 0.21
- viability score [3]: 0.994 (active)

Structure (SMILES): CC(C)(O)C#Cc1ccccn1
- NF-kB reporter [1, 4]: 0.931 ± 0.052
- NF-kB reporter ([1]; agonist: LPS 0.1 ug/mL): 0.93 ± 0.14
- NF-kB reporter ([1]; agonist: MPLA […]): 0.909 ± 0.072
- IRF reporter ([2]; agonist: 3'3'-cGAMP 10 ug/mL): 0.916 ± 0.05
- IRF reporter ([2]; agonist: LPS 0.1 ug/mL): 1.11 ± 0.096
- IRF reporter ([2]; agonist: MPLA […]): 1.08 ± 0.29
- viability score [3]: 1.01 (active)

Structure (SMILES): CC(=O)Nc1ccc(O)cc1 [Prestw-868]
- NF-kB reporter [1, 4]: 0.876 ± 0.28
- NF-kB reporter ([1]; agonist: LPS 0.1 ug/mL): 1.04 ± 0.081
- NF-kB reporter ([1]; agonist: MPLA […]): 0.965 ± 0.082
- IRF reporter ([2]; agonist: 3'3'-cGAMP 10 ug/mL): 0.972 ± 0.056
- IRF reporter ([2]; agonist: LPS 0.1 ug/mL): 0.938 ± 0.19
- IRF reporter ([2]; agonist: MPLA […]): 1.03 ± 0.14
- viability score [3]: 0.998 (active)

Structure (SMILES): COC(=O)CCS(=O)(=O)c1ccc2ccccc2c1
- NF-kB reporter [1, 4]: 0.886 ± 0.055
- NF-kB reporter ([1]; agonist: LPS 0.1 ug/mL): 1.01 ± 0.1
- NF-kB reporter ([1]; agonist: MPLA […]): 1.05 ± 0.091
- IRF reporter ([2]; agonist: 3'3'-cGAMP 10 ug/mL): 1.08 ± 0.059
- IRF reporter ([2]; agonist: LPS 0.1 ug/mL): 1.31 ± 0.16
- IRF reporter ([2]; agonist: MPLA […]): 1.06 ± 0.095
- viability score [3]: 0.995 (active)

Structure (SMILES): CCC(C(=O)Nc1cc(Cl)cc(Cl)c1)c1ccccc1 (centres undefined)
- NF-kB reporter [1, 4]: 0.851 ± 0.05
- NF-kB reporter ([1]; agonist: LPS 0.1 ug/mL): 1.16 ± 0.098
- NF-kB reporter ([1]; agonist: MPLA […]): 1.11 ± 0.045
- IRF reporter ([2]; agonist: 3'3'-cGAMP 10 ug/mL): 1.09 ± 0.083
- IRF reporter ([2]; agonist: LPS 0.1 ug/mL): 1.11 ± 0.062
- IRF reporter ([2]; agonist: MPLA […]): 0.97 ± 0.12
- viability score [3]: 0.991 (active)

Structure (SMILES): CN(C)c1ccc(C=C2C(=O)C(=O)c3ccccc32)cc1Br
- NF-kB reporter [1, 4]: 0.989 ± 0.098
- NF-kB reporter ([1]; agonist: LPS 0.1 ug/mL): 0.947 ± 0.15
- NF-kB reporter ([1]; agonist: MPLA […]): 0.999 ± 0.036
- IRF reporter ([2]; agonist: 3'3'-cGAMP 10 ug/mL): 1.02 ± 0.21
- IRF reporter ([2]; agonist: LPS 0.1 ug/mL): 1 ± 0.043
- IRF reporter ([2]; agonist: MPLA […]): 1 ± 0.16
- viability score [3]: 1 (active)

Structure (SMILES): O=C(NCCn1nc(-c2ccccn2)c2c1CCCC2)c1c(F)cccc1Cl
- NF-kB reporter [1, 4]: 1.12 ± 0.062
- NF-kB reporter ([1]; agonist: LPS 0.1 ug/mL): 1.19 ± 0.12
- NF-kB reporter ([1]; agonist: MPLA […]): 0.921 ± 0.043
- IRF reporter ([2]; agonist: 3'3'-cGAMP 10 ug/mL): 0.975 ± 0.049
- IRF reporter ([2]; agonist: LPS 0.1 ug/mL): 1.1 ± 0.068
- IRF reporter ([2]; agonist: MPLA […]): 1.2 ± 0.26
- viability score [3]: 1 (active)

Structure (SMILES): COC(=O)C1=C(C)NC(C)=C(C(=O)OC(C)C)C1c1cccc2nonc12 (centres undefined)
- NF-kB reporter [1, 4]: 0.79 ± 0.062
- NF-kB reporter ([1]; agonist: LPS 0.1 ug/mL): 0.942 ± 0.073
- NF-kB reporter ([1]; agonist: MPLA […]): 1.11 ± 0.096
- IRF reporter ([2]; agonist: 3'3'-cGAMP 10 ug/mL): 0.645 ± 0.04
- IRF reporter ([2]; agonist: LPS 0.1 ug/mL): 1.08 ± 0.07
- IRF reporter ([2]; agonist: MPLA […]): 0.967 ± 0.14
- viability score [3]: 1 (active)

Structure (SMILES): Cc1cc(C)nc(SCCCCSc2nc(C)cc(C)n2)n1
- NF-kB reporter [1, 4]: 1.03 ± 0.062
- NF-kB reporter ([1]; agonist: LPS 0.1 ug/mL): 0.975 ± 0.14
- NF-kB reporter ([1]; agonist: MPLA […]): 0.944 ± 0.025
- IRF reporter ([2]; agonist: 3'3'-cGAMP 10 ug/mL): 1.13 ± 0.14
- IRF reporter ([2]; agonist: LPS 0.1 ug/mL): 0.979 ± 0.11
- IRF reporter ([2]; agonist: MPLA […]): 0.909 ± 0.21
- viability score [3]: 0.996 (active)

Structure (SMILES): Cc1nnc(C(C)C)n1C1CC2CCC(C1)N2CC[C@H](NC(=O)C1CCC(F)(F)CC1)c1ccccc1 (some centres undefined)
- NF-kB reporter [1, 4]: 0.928 ± 0.07
- NF-kB reporter ([1]; agonist: LPS 0.1 ug/mL): 1.05 ± 0.069
- NF-kB reporter ([1]; agonist: MPLA […]): 1.03 ± 0.051
- IRF reporter ([2]; agonist: 3'3'-cGAMP 10 ug/mL): 1.08 ± 0.2
- IRF reporter ([2]; agonist: LPS 0.1 ug/mL): 0.973 ± 0.087
- IRF reporter ([2]; agonist: MPLA […]): 1.03 ± 0.11
- viability score [3]: 1 (active)

Structure (SMILES): Cc1cccc(Oc2ccc(NC(=O)c3ccco3)cc2)c1C
- NF-kB reporter [1, 4]: 0.683 ± 0.049
- NF-kB reporter ([1]; agonist: LPS 0.1 ug/mL): 0.992 ± 0.12
- NF-kB reporter ([1]; agonist: MPLA […]): 1.12 ± 0.049
- IRF reporter ([2]; agonist: 3'3'-cGAMP 10 ug/mL): 0.483 ± 0.054
- IRF reporter ([2]; agonist: LPS 0.1 ug/mL): 0.965 ± 0.085
- IRF reporter ([2]; agonist: MPLA […]): 1.44 ± 0.22
- viability score [3]: 0.991 (active)

Structure (SMILES): O=C(O)c1cc(S(=O)(=O)N2CCCCC2)c(Cl)cc1Cl
- NF-kB reporter [1, 4]: 0.937 ± 0.082
- NF-kB reporter ([1]; agonist: LPS 0.1 ug/mL): 1.04 ± 0.087
- NF-kB reporter ([1]; agonist: MPLA […]): 0.965 ± 0.12
- IRF reporter ([2]; agonist: 3'3'-cGAMP 10 ug/mL): 0.912 ± 0.11
- IRF reporter ([2]; agonist: LPS 0.1 ug/mL): 1.18 ± 0.11
- IRF reporter ([2]; agonist: MPLA […]): 1.06 ± 0.28
- viability score [3]: 1.01 (active)
